The panel holds about 79,000 compounds, 15% with a hit somewhere; the sample as a whole holds those more often. The source made the active and inactive calls. Cut-off read from the data, not from the text of the source: active = growth inhibition above about 70%; inactive = the rest.
How the values were obtained:
[1] = NCI Yeast Anticancer Drug Screen. Data for the rad52 strain (AID 147);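 note: 0% = growth of vehicle-treated control cultures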; settings: S. cerevisiae rad52 mutant growth inhibition, hits give high values
Summary of the method: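 Compounds are applied to a genetically defined yeast strain lacking normal DNA damage repair, and inhibition of growth is expressed relative to cultures given vehicle only.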

[2] = NCI Yeast Anticancer Drug Screen. Data for the wt1 strain (AID 149);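 note: 0% = growth of vehicle-treated wt1 cultures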; settings: S. cerevisiae wt1 strain (SPY 50644) growth inhibition, hits give high values
Summary of the method: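 The wt1 strain was treated with compounds, and growth was compared with vehicle-treated cultures to give inhibition.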

[3] = NCI Yeast Anticancer Drug Screen. Data for the rad50EPP+ strain (AID 151);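 note: 0% = growth of vehicle-treated control cultures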; settings: S. cerevisiae rad50 mutant strain, hits give high values
Summary of the method: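 Compounds were applied to the rad50EPP+ yeast strain, which bears a defined DNA repair alteration, and growth inhibition was determined relative to vehicle-treated cultures.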

[4] = NCI Yeast Anticancer Drug Screen. Data for the mgt1 strain (AID 153); settings: S. cerevisiae mgt1 mutant growth inhibition, hits give high values
Summary of the method: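 Strain: mgt1 yeast, one of a set carrying defined DNA damage repair or cell cycle control alterations. Compound-treated growth compared with vehicle.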

[5] = NCI Yeast Anticancer Drug Screen. Data for the rad50 strain (AID 155);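 note: 0% = growth of vehicle-only cultures of the same strain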; settings: S. cerevisiae rad50 strain growth inhibition, hits give high values
Summary of the method: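 Cells are treated with compound, grown, and their growth is then scored against vehicle-only cultures of the same repair-deficient yeast strain.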

[6] = NCI Yeast Anticancer Drug Screen. Data for the mec2-1 strain (AID 157); settings: S. cerevisiae mec2-1 strain, hits give high values
Summary of the method: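 Strain: mec2-1 (DNA repair/cell cycle alteration). Compound exposure, then growth measured; inhibition expressed relative to vehicle.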

[7] = NCI Yeast Anticancer Drug Screen. Data for the rad14 strain (AID 159);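 note: 0% = growth of vehicle-treated control cultures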; settings: S. cerevisiae rad14 strain growth inhibition, hits give high values
Summary of the method: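 Readout: yeast growth inhibition, referenced to vehicle-only cultures. Strain bears a defined alteration in DNA damage repair.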

[8] = NCI Yeast Anticancer Drug Screen. Data for the sgs1 mgt1 strain (AID 161);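 note: 0% = growth of cultures given vehicle only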; settings: S. cerevisiae sgs1 mgt1 strain, hits give high values
Summary of the method: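 Mutant yeast exposed to compound; growth scored against vehicle-only wells.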

[9] = NCI Yeast Anticancer Drug Screen. Data for the CLN2oe strain (AID 163);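 note: 0% = growth of vehicle-only control cultures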; settings: S. cerevisiae CLN2oe strain, hits give high values
Summary of the method: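 Growth of a genetically modified yeast strain is measured after compound exposure and compared with cultures given vehicle alone.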

[10] = NCI Yeast Anticancer Drug Screen. Data for the cln2 rad14 strain (AID 165);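 note: 0% = growth equal to vehicle treated cultures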; settings: S. cerevisiae cln2 rad14 strain, hits give high values
Summary of the method: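 Compounds are applied to the cln2 rad14 yeast strain, and growth is then compared with that of vehicle-treated cultures to give inhibition.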

[11] = NCI Yeast Anticancer Drug Screen. Data for the bub3 strain (AID 167); settings: S. cerevisiae bub3 mutant strain, hits give high values
Summary of the method: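 Part of a panel of yeast mutants defective in DNA damage repair or cell cycle regulation. Each strain is grown with compound, and inhibition is calculated relative to solvent-treated cultures.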

[12] = NCI Yeast Anticancer Drug Screen. Data for the wt2 strain (AID 169);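 note: 0% = growth of vehicle-treated yeast cultures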; settings: S. cerevisiae wt2 strain growth inhibition, hits give high values
Summary of the method: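 This strain belongs to a panel of yeast strains with defined genetic alterations in DNA damage repair or cell cycle control. Compounds are applied, and growth inhibition is measured against vehicle-treated cultures.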

[13] = NCI Yeast Anticancer Drug Screen. Data for the sgs1 strain (AID 173);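 note: 0% = growth of vehicle-only control cultures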; settings: S. cerevisiae sgs1 mutant, hits give high values
Summary of the method: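 Growth of a yeast strain bearing a defined genetic alteration is measured after compound treatment. Inhibition is expressed relative to vehicle-only controls.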

[14] = NCI Yeast Anticancer Drug Screen. Data for the mlh1 rad18 strain (AID 175); settings: S. cerevisiae mlh1 rad18 strain growth inhibition, hits give high values
Summary of the method: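 Read-out is yeast growth inhibition, calculated against vehicle-only controls. The compound was applied to a strain engineered with DNA damage repair alterations.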

[15] = NCI Yeast Anticancer Drug Screen. Data for the rad18 strain (AID 177); settings: S. cerevisiae rad18 mutant growth inhibition, hits give high values
Summary of the method: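 Growth of the mutant yeast strain after compound exposure, normalised to vehicle-only cultures.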

[16] = NCI Yeast Anticancer Drug Screen. Data for the mlh1 strain (AID 171);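 note: 0% = growth of vehicle-treated control cultures of the same strain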; settings: S. cerevisiae mlh1 strain growth inhibition, hits give high values
Summary of the method: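 Growth of the mutant yeast strain after compound exposure, expressed as inhibition relative to vehicle-only controls.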

[17] = at 5.0 µM (retest, dose inferred, filed as 0.5)
[18] = at 50.0 µM (retest, dose inferred, filed as 5.0)

Measured: growth inhibition

O=c1c2ccccc2ncn1COCc1ccccc1
active: [8]; at 50.0 µM 89.5% | [10]; [18] 75% | [11]; [18] 88% | [11]; at 50.0 µM 74.3%
inactive: [1]; at 1.2 µM -4% | [1]; at 3.7 µM 3% | [1]; at 11.0 µM -22% | [1]; at 33.0 µM -16% | [1]; at 100.0 µM 2% | [2]; at 1.2 µM -2% | [2]; at 3.7 µM -19% | [2]; at 11.0 µM -11% | [2]; at 33.0 µM -13% | [2]; at 100.0 µM 8% | [3]; at 1.2 µM -31% | [3]; at 3.7 µM -30% | [3]; at 11.0 µM -28% | [3]; at 33.0 µM -21% | [3]; at 100.0 µM 8% | [4]; at 1.2 µM -17% | [4]; at 3.7 µM -14% | [4]; at 11.0 µM -11% | [4]; at 33.0 µM 1% | [4]; at 100.0 µM 21% | [5]; at 1.2 µM -10% | [5]; at 3.7 µM 2% | [5]; [17] 14% | [5]; at 11.0 µM 3% | [5]; at 33.0 µM 9% | [5]; [18] 19% | [5]; at 50.0 µM 1.9% | [5]; at 100.0 µM 23% | [6]; at 1.2 µM -12% | [6]; at 3.7 µM -15% | [6]; [17] 14% | [6]; at 11.0 µM -11% | [6]; at 33.0 µM 2% | [6]; [18] 15% | [6]; at 50.0 µM -6.6% | [6]; at 100.0 µM 26% | [7]; at 1.2 µM -13% | [7]; at 3.7 µM 0% | [7]; at 11.0 µM -15% | [7]; at 33.0 µM -6% | [7]; at 100.0 µM 5% | [8]; [17] 13% | [8]; [18] 69% | [9]; at 1.2 µM -26% | [9]; at 3.7 µM -15% | [9]; at 11.0 µM -12% | [9]; at 33.0 µM -20% | [9]; at 100.0 µM -9% | [10]; [17] 12% | [10]; at 50.0 µM 52.4% | [11]; at 1.2 µM -20% | [11]; at 3.7 µM -18% | [11]; [17] 7% | [11]; at 11.0 µM -7% | [11]; at 33.0 µM 29% | [11]; at 100.0 µM 58% | [12]; at 1.2 µM -16% | [12]; at 3.7 µM -3% | [12]; at 11.0 µM -7% | [12]; at 33.0 µM -3% | [12]; at 100.0 µM 15% | [13]; at 1.2 µM -49% | [13]; at 3.7 µM -34% | [13]; at 11.0 µM -37% | [13]; at 33.0 µM -21% | [13]; at 100.0 µM -7% | [14]; [17] 18% | [14]; [18] 30% | [14]; at 50.0 µM -22.1% | [15]; at 1.2 µM -3% | [15]; at 3.7 µM -5% | [15]; at 11.0 µM 3% | [15]; at 33.0 µM 9% | [15]; at 100.0 µM 26%

CC(=O)Oc1cc(-c2cc(OC(C)=O)c(OC(C)=O)c3ccccc23)c2ccccc2c1OC(C)=O
inactive: [1]; at 1.2 µM 3% | [1]; at 3.7 µM 4% | [1]; at 11.0 µM 7% | [1]; at 33.0 µM 13% | [2]; at 1.2 µM 8% | [2]; at 3.7 µM 12% | [2]; at 11.0 µM 10% | [2]; at 33.0 µM 12% | [2]; at 100.0 µM 59% | [3]; at 1.2 µM 3% | [3]; at 3.7 µM 6% | [3]; at 11.0 µM 12% | [3]; at 33.0 µM 19% | [3]; at 100.0 µM 21% | [4]; at 1.2 µM 5% | [4]; at 3.7 µM 5% | [4]; at 11.0 µM 5% | [4]; at 33.0 µM 13% | [5]; at 1.2 µM 4% | [5]; at 3.7 µM 8% | [5]; [17] 22% | [5]; at 11.0 µM 12% | [5]; at 33.0 µM 24% | [6]; at 1.2 µM 2% | [6]; at 3.7 µM 9% | [6]; [17] 14% | [6]; at 11.0 µM 12% | [6]; at 33.0 µM 24% | [7]; at 1.2 µM 1% | [7]; at 3.7 µM 3% | [7]; at 11.0 µM 7% | [7]; at 33.0 µM 43% | [8]; [17] 24% | [9]; at 1.2 µM 3% | [9]; at 3.7 µM 0% | [9]; at 11.0 µM -5% | [9]; at 33.0 µM -2% | [9]; at 100.0 µM 57% | [10]; [17] 7% | [10]; [18] 56% | [10]; at 50.0 µM 38% | [12]; at 1.2 µM 10% | [12]; at 3.7 µM 9% | [12]; at 11.0 µM 8% | [12]; at 33.0 µM 11% | [16]; at 1.2 µM 1% | [16]; at 3.7 µM 3% | [16]; at 11.0 µM 6% | [16]; at 33.0 µM 23% | [13]; at 1.2 µM 7% | [13]; at 3.7 µM 10% | [13]; at 11.0 µM 11% | [13]; at 33.0 µM 16% | [14]; [17] 19% | [15]; at 1.2 µM 1% | [15]; at 3.7 µM 6% | [15]; at 11.0 µM 10% | [15]; at 33.0 µM 26%
active: [1]; at 100.0 µM 79% | [4]; at 100.0 µM 82% | [5]; [18] 82% | [5]; at 50.0 µM 83.5% | [5]; at 100.0 µM 86% | [6]; [18] 70% | [6]; at 50.0 µM 82.6% | [6]; at 100.0 µM 79% | [7]; at 100.0 µM 95% | [8]; [18] 85% | [8]; at 50.0 µM 87% | [12]; at 100.0 µM 86% | [16]; at 100.0 µM 93% | [13]; at 100.0 µM 82% | [14]; [18] 96% | [14]; at 50.0 µM 93.6% | [15]; at 100.0 µM 90%
